Anthrax LF prot – blocks Bacillus anthracis lethal factor protease; P15917; multiplex microsphere protease cleavage assay, LF; inhibition, % at 10 µM; hit rate 0.12% among 360,000; further: plate controls were buffer without enzyme for full effect and enzyme alone for no effect
BoNT-F LC inh – BoNT F light chain protease inhibition; AID 588497; inhibition, % at 10 µM; hit rate 0.22% among 360,000; Multiplex microsphere protease cleavage assay, flow cytometry; in the data active means inhibition above about 35%, passing the limit was not always enough; inconclusive means no clear call, values can overlap the other calls; further: plate controls were buffer without enzyme for full effect and enzyme alone for no effect
BoNT-A LC inh2 – blocks Botulinum neurotoxin A light chain protease; multiplex microsphere protease substrate cleavage, flow cytometry; AID 588499; hit rate 0.17% among 360,000; inhibition, % at 10 µM; further: plate controls were buffer without enzyme for full effect and enzyme alone for no effect
Bead autofluor – compound fluorescence in toxin protease inhibitor counterscreen | hit rate 3.1% among 360,000 | fluorescence intensity (no concentration beside the values) | compound autofluorescence counterscreen, microsphere flow cytometry; active compounds read high | AID 624483; in the data active means fluorescence intensity above about 16000; inconclusive means no clear call, values can overlap the other calls
TcdB inh – blocks C. difficile toxin B glycohydrolase activity; AID 652162; TcdB glycohydrolase enzymatic assay, plate reader; P18177; inhibition, % at 9.99 µM; hit rate 0.24% among 350,000; in the data active means inhibition above about 10%
Starred values were filed as active, the others as inactive; ? = inconclusive; . = no result given. This is one part of a sample in which hits are shown more often than they occur. Unless noted, no stated cut-off is given here; in the data, active means inhibition above about 30%; inconclusive means no clear call, values can overlap the other calls; inactive means below that.

SMILES	Anthrax LF prot	BoNT-F LC inh	BoNT-A LC inh2	Bead autofluor	TcdB inh
CCN(CCNC(=O)C1CCCN(Cc2nc(-c3ccc(OC)cc3)oc2C)C1)c1ccccc1 (stereo unspecified)	-2	-5	-1	21170*	.
C[C@H]1CCCCO[C@@H](CN(C)C(=O)Nc2ccc(F)cc2)[C@@H](C)CN([C@@H](C)CO)C(=O)c2cc(NC(=O)Nc3ccccc3)ccc2O1	.	.	.	.	0
C[C@H](CO)N1C[C@H](C)[C@@H](CN(C)S(C)(=O)=O)Oc2ccc(NS(C)(=O)=O)cc2CC1=O	.	.	.	.	-1
COc1ccc(-c2nnc(SCC(=O)NCc3ccco3)o2)cc1	-5	-34	-5	11192	0
CCOC(=O)c1c(N)nn(C(=O)C(C)(C)C)c1-c1ccccc1	-1	-2	-1	22970*	.
CC1=CCC(C(=O)O)C(C(=O)O)C1 (stereo unspecified)	-1	-1	-1	22181*	.
CCNC(=O)C[C@H]1C=C[C@@H](NC(=O)C2CCC2)[C@H](CO)O1	.	.	.	.	-10
COc1cc(CO)cc(Br)c1OCC(=O)N1CCCCC1	-4	4	3	21247*	.
Cc1ccc(S(=O)(=O)Nc2ccc3c(c2)nc2n3CCN(Cc3ccccc3)C2)cc1	3	-4	6	18646*	.
O=C(Cc1cccs1)Nc1ccc(S(=O)(=O)Nc2ncccn2)cc1	-2	-8	0	3087	.
CCC(=O)N(C)C[C@@H]1Oc2cc(-c3cccc(F)c3)ccc2S(=O)(=O)N([C@H](C)CO)C[C@H]1C	.	.	.	.	0
Cc1ccc(-c2noc(CCC(=O)NCc3ccco3)n2)cc1	-3	-2	0	19424*	.
COc1cc2[nH]c(=S)n(NC(=O)CC(C)C)c(=O)c2cc1OC	-4	-3	?	24467*	.
C[C@@H]1CN([C@H](C)CO)C(=O)c2cccc(NC(=O)C3CCOCC3)c2O[C@@H]1CN(C)S(=O)(=O)c1ccc(F)cc1	.	.	.	.	-1
CN(C)CC(=O)N[C@@H]1CC[C@@H](CCn2cc(CN(C)C)nn2)O[C@@H]1CO	.	.	.	.	-2
CC(=O)N1CC[C@@H]2[C@H]1c1cc(C#Cc3cccnc3)ccc1N[C@@H]2CO	.	.	.	.	1
C[C@H](CO)N1C[C@H](C)[C@@H](CN(C)C(=O)Nc2ccc(C(F)(F)F)cc2)OCCCC[C@H](C)Oc2ccc(NC(=O)NC3CCCCC3)cc2C1=O	.	.	.	.	0
C[C@H]1CN([C@@H](C)CO)C(=O)c2cc(NC(=O)Cc3ccccc3)ccc2O[C@H]1CN(C)CC1CC1	.	.	.	.	0
Cc1cc(C)n2nc(SC(C)C(=O)N3CCC4(CC3)OCCO4)nc2n1 (stereo unspecified)	-1	-6	?	24597*	.
FC(F)(F)c1ccccc1CN1CCN(Cc2ccccc2)CC1	-8	-7	0	5772	0
CC(=O)c1ccc(NC(=O)CN2C(=O)/C(=C/C=C/c3ccccc3)SC2=S)cc1	24	13	47*	3500	1
Cn1c(SCc2ccc(Br)cc2)nnc1-c1cccs1	-4	3	1	16457*	.
CC(C)NC(=O)N(C)C[C@@H]1Oc2c(NS(=O)(=O)c3ccc(Cl)cc3)cccc2C(=O)N([C@H](C)CO)C[C@H]1C	.	.	.	.	1
COc1ccc(C2C(C(C)=O)=C(O)C(=O)N2C)c(OC)c1 (stereo unspecified)	7	?	-1	3990	.
CCCCOC(=O)C1=C(C)Nc2ncnn2C1c1cc(OC)ccc1OC (stereo unspecified)	-12	10	7	19006*	.
SMILES	Anthrax LF prot	BoNT-F LC inh	BoNT-A LC inh2	Bead autofluor	TcdB inh
C[C@@H]1CN([C@H](C)CO)C(=O)c2cc(C#C[C@@H](C)O)cnc2O[C@@H]1CN(C)C(=O)c1ccccc1F	.	.	.	.	2
Cc1noc(C)c1S(=O)(=O)Nc1ccc2c(c1)C(=O)N([C@@H](C)CO)C[C@@H](C)[C@H](CN(C)Cc1ccccc1)O2	.	.	.	.	0
O=c1c2c([N+](=O)[O-])cc([N+](=O)[O-])cc2sn1Cc1ccccc1	-10	56*	50*	3488	-3
COc1ccc(CNCCSc2nnnn2C)cc1OC	0	0	2	19838*	.
O=C(CS(=O)c1cccc(C(F)(F)F)c1)Nc1ccccc1Cl (stereo unspecified)	-2	-1	-2	22990*	.
O=C1CC(C(=O)Nc2ccccc2)C2(CCCC2)O1 (stereo unspecified)	-13	5	1	6305	.
CC(=O)N=c1sc2ccccc2n1C	-3	-2	-1	2950	.
O=C(Nc1ccc(Cl)cc1)N1CCC(c2nc(-c3ccc(F)cc3)no2)CC1	-2	-4	-2	24171*	1
COC(=O)C[C@@H]1CC[C@H]2[C@@H](COc3ccc(NC(=O)Nc4cccc(C#N)c4)cc3C(=O)N2C)O1	.	.	.	.	0
c1csc(-c2nnc3ccccn23)c1	-4	9	?	18537*	-1
C[C@H]1CN([C@@H](C)CO)S(=O)(=O)c2ccc(C#Cc3ccncc3)cc2O[C@H]1CN(C)C(=O)C1CCC1	.	.	.	.	1
C/C=C/c1cnc2c(c1)C(=O)N([C@@H](C)CO)C[C@H](C)[C@H](CN(C)Cc1cccc(C(=O)O)c1)O2	.	.	.	.	-2
COCC#Cc1cnc2c(c1)C(=O)N([C@@H](C)CO)C[C@H](C)[C@H](CN(C)C(=O)CCN1CCCCC1)O2	.	.	.	.	-2
O=C(c1ccc(F)cc1)C1CCN(C(=O)NCc2ccccc2)CC1	0	-1	-1	24106*	-8
COCCNC(=O)CSc1nc2ccccc2c(=O)n1CCCC(=O)NCc1ccccc1	-4	1	?	22634*	.
C[C@H](CO)N1C[C@H](C)[C@H](CN(C)C(=O)Nc2ccc(C(F)(F)F)cc2)Oc2ncc(-c3ccc(C#N)cc3)cc2C1=O	.	.	.	.	-2
CCOC(=O)C1CCCN(C/C=C/c2ccccc2[N+](=O)[O-])C1 (stereo unspecified)	-7	13	10	16661*	4
Cc1occc1-c1nnc(SCc2nc3ccccc3c(=O)n2CC#N)n1C	-1	-5	0	23590*	.
COc1ccc(C2C(=O)N(C3CCCCCC3)CC(=O)N2Cc2ccccc2)cc1OC (stereo unspecified)	-2	0	1	19721*	.
CCC(=O)N(C)C[C@H]1Oc2cc(-c3cccc(F)c3)ccc2S(=O)(=O)N([C@H](C)CO)C[C@H]1C	.	.	.	.	-1
CNC(=O)C1CC(=O)N(Cc2ccccc2)C(=Nc2ccc(OC)cc2)S1 (stereo unspecified)	-1	-4	?	23832*	.
c1ccc2c(c1)OCC(c1nn3c(Cn4nnc5ccccc54)nnc3s1)O2 (stereo unspecified)	2	1	?	16268*	2
CC1CCCC(NC(=O)COC(=O)Cc2ccc(Cl)cc2)C1C (stereo unspecified)	3	-5	0	3543	1
COc1cc(C(=O)NCCSc2ccc(Br)cc2)cc(OC)c1OC	-24	-74	-16	18300*	-1
OCCNc1nc2ccccc2n1CC(O)c1ccccc1 (stereo unspecified)	-4	1	0	3958	2
CC(C)COC(=O)N(C)C[C@@H]1OCc2cn(nn2)CCCC(=O)N([C@H](C)CO)C[C@H]1C	.	.	.	.	0
CCOc1ccc(C(CC(=O)O)NC(=O)C23CC4CC(CC(C4)C2)C3)cc1 (stereo unspecified)	0	-7	-5	21930*	.
CC12CCC(C(=O)Nc3ccccc3)(C/C1=N\O)C2(C)C (stereo unspecified)	-1	-1	-1	16758*	.
Cc1sc(NC(=S)NC(=O)c2ccccc2)c(C#N)c1C	1	8	0	4166	.

Source: PubChem BioAssay
